# In PubChem BioAssay (EPA / NIEHS):
# Records with an inconclusive call do not appear. Active and inactive are the calls of the source. Rule for the calls: active = hit-call score of the fitted dose curve at least 0.9, where 1 is the maximum; inconclusive = response in the unintended direction; inactive = score below 0.9.
# Assays:
# [1] = molecular target: rat Thyrotropin Releasing Hormone Receptor (TRH), Trhr (gene 25570) (UniProt Q01717); test: NVS_GPCR_rTRH: NovaScreen (NVS) G Protein-Coupled Receptor Assay for rat Thyrotropin Releasing Hormone Receptor (TRH) (AID 2283329);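 note: hit means lower bound tracer signal versus DMSO baseline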
# Chain of rat Thyrotropin Releasing Hormone Receptor (TRH), Trhr (gene 25570) (Q01717 whole entry, looked up): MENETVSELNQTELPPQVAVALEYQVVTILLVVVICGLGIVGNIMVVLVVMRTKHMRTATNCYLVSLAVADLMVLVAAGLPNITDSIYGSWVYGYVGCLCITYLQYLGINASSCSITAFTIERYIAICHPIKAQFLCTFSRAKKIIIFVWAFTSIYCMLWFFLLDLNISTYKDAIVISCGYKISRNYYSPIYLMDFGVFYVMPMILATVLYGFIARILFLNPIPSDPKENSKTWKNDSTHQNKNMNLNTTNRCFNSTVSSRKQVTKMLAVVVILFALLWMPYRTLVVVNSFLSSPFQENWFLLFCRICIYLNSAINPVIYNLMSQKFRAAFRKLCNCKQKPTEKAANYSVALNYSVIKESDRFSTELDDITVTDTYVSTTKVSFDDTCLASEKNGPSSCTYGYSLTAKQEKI
# Procedure, shortened: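 Competitive radioligand binding on rat forebrain membrane preparations, with filtration and scintillation readout after 4 h. Primary testing in duplicate at 25 uM; actives confirmed in concentration-response. DMSO defined baseline.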
# [2] = molecular target: Sodium channel protein type 1 subunit alpha (Rattus norvegicus) (UniProt P04774); test: NVS_IC_rNaCh_site2: NovaScreen (NVS) Ion Channel Assay for rat Sodium Channel, Site 2 (NaCh) (AID 2283322);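 note: hit means loss of radioligand binding signal relative to DMSO so AC50 marks displacement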
# Procedure, shortened: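 Membranes: rat forebrain. Format: competitive radioligand displacement, filter separation, scintillation readout, 1 h exposure. Primary screen in duplicate at 25 uM; actives retested in concentration series.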
# [3] = molecular target: rat Glutamate, AMPA Site (AMPA), Gria1 (gene 50592) (UniProt P19490); test: NVS_LGIC_rAMPA: NovaScreen (NVS) Ligand-Gated Ion Channel Assay for rat Glutamate, AMPA Site (AMPA) (AID 2283324)
# Chain of rat Glutamate, AMPA Site (AMPA), Gria1 (gene 50592) (P19490 whole entry, looked up): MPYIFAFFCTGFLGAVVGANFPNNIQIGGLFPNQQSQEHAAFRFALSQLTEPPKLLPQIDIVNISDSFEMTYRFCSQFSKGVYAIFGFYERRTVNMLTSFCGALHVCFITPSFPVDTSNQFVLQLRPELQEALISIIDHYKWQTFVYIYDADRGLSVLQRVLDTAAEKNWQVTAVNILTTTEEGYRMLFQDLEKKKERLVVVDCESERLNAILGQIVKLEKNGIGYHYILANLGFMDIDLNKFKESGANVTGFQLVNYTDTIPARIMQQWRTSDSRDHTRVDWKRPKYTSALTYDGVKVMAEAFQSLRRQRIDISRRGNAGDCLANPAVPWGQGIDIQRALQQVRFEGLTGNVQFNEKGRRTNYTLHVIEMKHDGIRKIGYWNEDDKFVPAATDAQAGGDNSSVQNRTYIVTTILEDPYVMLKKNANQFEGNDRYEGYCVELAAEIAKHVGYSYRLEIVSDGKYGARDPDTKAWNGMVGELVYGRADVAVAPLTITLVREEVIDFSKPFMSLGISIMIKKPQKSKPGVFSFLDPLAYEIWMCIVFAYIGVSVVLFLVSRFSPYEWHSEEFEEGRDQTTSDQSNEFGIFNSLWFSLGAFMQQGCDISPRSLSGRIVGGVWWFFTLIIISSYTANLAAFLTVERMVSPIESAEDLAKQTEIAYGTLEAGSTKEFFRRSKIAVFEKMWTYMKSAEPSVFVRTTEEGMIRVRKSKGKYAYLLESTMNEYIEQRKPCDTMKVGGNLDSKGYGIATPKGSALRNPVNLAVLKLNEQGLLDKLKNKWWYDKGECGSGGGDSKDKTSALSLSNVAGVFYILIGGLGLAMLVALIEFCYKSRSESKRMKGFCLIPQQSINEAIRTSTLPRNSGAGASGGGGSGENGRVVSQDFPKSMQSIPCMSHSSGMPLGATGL
# Procedure, shortened: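 Rat forebrain membranes; radioligand binding read 1 h after dosing by filtration and scintillation counting. Duplicate single-point screen at 25 uM, then concentration-response to 50 uM for threshold hits (e.g. 30% inhibition); loss of signal vs DMSO.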
# [4] = molecular target: rat Glutamate, NMDA Agonist Site (GluNMDA), Grin1 (gene 24408) (UniProt P35439); test: NVS_LGIC_rGluNMDA_Agonist: NovaScreen (NVS) Ligand-Gated Ion Channel Assay for rat Glutamate, NMDA Agonist Site (GluNMDA) (AID 2283327)
# Procedure, shortened: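 Rat forebrain membranes, radioligand binding in the agonist-site protocol; 1 h after dosing; filter-based scintillation counting. Single-concentration duplicate screen at 25 uM, then concentration-response up to 50 uM for actives; gain-of-signal vs DMSO.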
# [5] = molecular target: human Peripheral-type Benzodiazepine Receptor (PBR), TSPO (gene 706) (UniProt P30536); test: NVS_MP_hPBR: NovaScreen (NVS) Membrane Protein Assay for human Peripheral-type Benzodiazepine Receptor (PBR) (AID 2283331);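 note: hits reduce radioligand binding relative to DMSO baseline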
# Chain of human Peripheral-type Benzodiazepine Receptor (PBR), TSPO (gene 706) (P30536 whole entry, looked up): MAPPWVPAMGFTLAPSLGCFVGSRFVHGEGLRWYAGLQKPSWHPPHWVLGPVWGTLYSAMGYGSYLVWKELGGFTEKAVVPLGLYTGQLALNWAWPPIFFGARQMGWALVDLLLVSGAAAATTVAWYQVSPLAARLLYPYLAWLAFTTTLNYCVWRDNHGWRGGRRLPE
# Procedure, shortened: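 Scintillation counts of filter-bound radioligand served as read-out after 1 h chemical dosing of human colonic membrane preparations. Activity was scored as signal loss against DMSO; initial duplicates at 25 uM, confirmatory concentration series afterward.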
# [6] = molecular target: Voltage-gated inwardly rectifying potassium channel KCNH2 (Homo sapiens) (UniProt Q12809); test: NVS_IC_hKhERGCh: NovaScreen (NVS) Ion Channel Assay for human Potassium Channel ERG (KhERGCh) (AID 2283333)
# Chain of Voltage-gated inwardly rectifying potassium channel KCNH2 (Homo sapiens) (Q12809 whole entry, looked up): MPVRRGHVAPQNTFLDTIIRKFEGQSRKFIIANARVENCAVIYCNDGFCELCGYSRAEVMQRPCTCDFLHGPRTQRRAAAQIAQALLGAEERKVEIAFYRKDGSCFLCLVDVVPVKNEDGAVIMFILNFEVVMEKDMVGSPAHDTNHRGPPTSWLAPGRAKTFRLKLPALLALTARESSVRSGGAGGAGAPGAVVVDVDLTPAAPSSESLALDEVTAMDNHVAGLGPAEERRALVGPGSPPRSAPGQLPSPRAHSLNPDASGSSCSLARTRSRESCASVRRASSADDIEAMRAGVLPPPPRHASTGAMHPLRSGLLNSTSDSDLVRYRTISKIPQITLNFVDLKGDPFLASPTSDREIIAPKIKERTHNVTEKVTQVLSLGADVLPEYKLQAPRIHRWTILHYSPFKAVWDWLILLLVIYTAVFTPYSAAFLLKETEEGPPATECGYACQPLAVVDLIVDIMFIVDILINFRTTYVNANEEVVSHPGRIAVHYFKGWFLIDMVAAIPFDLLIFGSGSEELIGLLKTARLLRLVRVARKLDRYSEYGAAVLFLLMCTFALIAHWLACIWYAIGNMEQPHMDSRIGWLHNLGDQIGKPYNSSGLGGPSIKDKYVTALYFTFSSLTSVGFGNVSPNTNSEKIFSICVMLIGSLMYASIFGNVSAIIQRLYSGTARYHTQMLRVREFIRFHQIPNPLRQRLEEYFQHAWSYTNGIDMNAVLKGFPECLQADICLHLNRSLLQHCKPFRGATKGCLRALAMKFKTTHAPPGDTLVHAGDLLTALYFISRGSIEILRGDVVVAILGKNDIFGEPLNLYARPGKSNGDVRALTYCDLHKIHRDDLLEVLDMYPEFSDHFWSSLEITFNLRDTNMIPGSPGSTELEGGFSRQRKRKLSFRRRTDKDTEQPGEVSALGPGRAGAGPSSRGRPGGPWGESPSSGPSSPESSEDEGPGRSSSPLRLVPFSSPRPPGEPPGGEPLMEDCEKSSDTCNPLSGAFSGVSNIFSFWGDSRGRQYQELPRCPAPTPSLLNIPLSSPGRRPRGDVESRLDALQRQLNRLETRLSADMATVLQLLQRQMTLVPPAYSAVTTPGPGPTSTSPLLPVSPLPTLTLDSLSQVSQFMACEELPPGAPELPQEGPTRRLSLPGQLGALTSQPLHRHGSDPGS
# Procedure, shortened: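 Cell-free radioligand competition binding on hERG protein extracted from CHO cells, read by filter-based scintillation counting 0.75 h after dosing. Primary screen at 25 uM in duplicate, actives followed in concentration series. Signal loss fitted versus DMSO.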
# [7] = molecular target: rat Oxytocin Receptor (OXT), Oxtr (gene 25342) (UniProt P70536); test: NVS_GPCR_rOXT: NovaScreen (NVS) G Protein-Coupled Receptor Assay for rat Oxytocin Receptor (OXT) (AID 2283330)
# Chain of rat Oxytocin Receptor (OXT), Oxtr (gene 25342) (P70536 whole entry, looked up): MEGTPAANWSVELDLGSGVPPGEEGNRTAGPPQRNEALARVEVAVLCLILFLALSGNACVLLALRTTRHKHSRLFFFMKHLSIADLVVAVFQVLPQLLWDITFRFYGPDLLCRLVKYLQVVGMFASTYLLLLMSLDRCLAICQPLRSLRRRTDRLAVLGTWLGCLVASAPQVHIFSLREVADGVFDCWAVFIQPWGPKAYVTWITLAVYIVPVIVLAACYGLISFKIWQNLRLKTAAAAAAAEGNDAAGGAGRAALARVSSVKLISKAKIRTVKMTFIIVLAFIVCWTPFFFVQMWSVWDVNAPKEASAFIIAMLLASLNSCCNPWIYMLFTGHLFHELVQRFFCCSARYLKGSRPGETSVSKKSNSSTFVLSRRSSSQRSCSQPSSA
# Method: NVS_GPCR_rOXT is a biochemical, single-readout assay that uses extracted gene-proteins from Rat uterine membranes in a tissue-based cell-free assay. Measurements were taken 1 hour after chemical dosing in a 48-well plate.NVS_GPCR_rOXT is one of one assay component(s) measured or calculated from the NVS_GPCR_rOXT assay. It is designed to make measurements of radioligand binding, a form of binding reporter, as detected with scintillation counting signals by Filter-based radiodetection technology.Data from the assay component NVS_GPCR_rOXT was analyzed into 1 assay endpoint. This assay endpoint, NVS_GPCR_rOXT, was analyzed in the positive analysis fitting direction relative to DMSO as the negative control and baseline of activity. […] Furthermore, this assay endpoint can be referred to as a primary readout, because the performed assay has only produced 1 assay endpoint. […]
# Binding assays used specific radioligands (tritiated, iodinated) with non-radioactive competitive displacement ligands in agonist or antagonist protocols (as indicated) and various reference compounds and inhibitors to titrate specific binding to receptors and transporters. Most enzyme assays (CYPs, kinases, phosphatases, proteases, HDACs) used recombinant protein and specific substrates (fluorescence mostly, some colorimetric and radioactive) and inhibitors, followed by a biochemical separation of substrate and product. […]
# [8] = molecular target: human Androgen Receptor (AR), AR (gene 367) (UniProt P10275); test: NVS_NR_hAR: NovaScreen (NVS) Nuclear Receptor Binding Assay for human Androgen Receptor (AR) (AID 2283332)
# Chain of human Androgen Receptor (AR), AR (gene 367) (P10275 whole entry, looked up): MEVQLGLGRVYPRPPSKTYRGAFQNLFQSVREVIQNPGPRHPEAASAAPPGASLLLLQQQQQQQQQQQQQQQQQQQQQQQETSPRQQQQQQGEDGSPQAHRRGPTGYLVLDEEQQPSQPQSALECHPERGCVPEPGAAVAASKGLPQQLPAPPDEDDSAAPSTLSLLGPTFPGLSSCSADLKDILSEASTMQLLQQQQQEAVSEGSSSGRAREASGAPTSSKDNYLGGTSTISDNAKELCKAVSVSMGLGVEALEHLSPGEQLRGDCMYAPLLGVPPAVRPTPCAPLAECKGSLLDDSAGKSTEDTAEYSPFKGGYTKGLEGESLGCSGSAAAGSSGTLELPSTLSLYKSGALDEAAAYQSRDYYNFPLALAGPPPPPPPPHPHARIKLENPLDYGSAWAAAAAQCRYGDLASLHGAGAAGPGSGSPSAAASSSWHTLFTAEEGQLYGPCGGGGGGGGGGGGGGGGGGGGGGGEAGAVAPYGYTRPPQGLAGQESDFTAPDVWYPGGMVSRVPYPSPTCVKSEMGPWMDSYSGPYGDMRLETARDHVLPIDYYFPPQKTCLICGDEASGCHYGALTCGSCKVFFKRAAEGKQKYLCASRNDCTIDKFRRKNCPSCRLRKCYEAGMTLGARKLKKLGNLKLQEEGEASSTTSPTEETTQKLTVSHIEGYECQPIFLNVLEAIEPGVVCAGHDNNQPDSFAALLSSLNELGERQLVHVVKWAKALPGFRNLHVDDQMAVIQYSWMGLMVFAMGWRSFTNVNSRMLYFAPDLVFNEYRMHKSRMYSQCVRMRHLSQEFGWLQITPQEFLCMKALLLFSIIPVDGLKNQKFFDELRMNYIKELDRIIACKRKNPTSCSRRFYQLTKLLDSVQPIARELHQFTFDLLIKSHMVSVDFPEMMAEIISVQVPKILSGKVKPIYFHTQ
# Procedure, shortened: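 Radioligand competitive binding, scintillation read-out, in cell-free extract from LnCAP, measured 20 h after dosing. Screened first in duplicate at 25 uM, then concentration series for actives; activity fitted against DMSO.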
compound,measurement,setting,value
CC1(C)CON(Cc2ccccc2Cl)C1=O,outcome,[1],inactive
N#Cc1c(Cl)cccc1Cl,AC50,[2],38.2 µM (active)
CN=C=S,outcome,[3],inactive
same,outcome,[4],inactive
same,outcome,[5],inactive
CC(C)(C)C(=O)C(Oc1ccc(Cl)cc1)n1cncn1 (stereo unspecified),outcome,[2],inactive
same,AC50,[5],44 µM (active)
CCCCC(C#N)(Cn1cncn1)c1ccc(Cl)cc1 (stereo unspecified),AC50,[2],25 µM (active)
same,outcome,[5],inactive
same,outcome,[6],inactive
C=C(C)CN(CC)c1c([N+](=O)[O-])cc(C(F)(F)F)cc1[N+](=O)[O-],outcome,[3],inactive
CC(C)NC(=O)N1CC(=O)N(c2cc(Cl)cc(Cl)c2)C1=O,outcome,[7],inactive
O=P(O)(O)CCCl,outcome,[7],inactive
COP(=S)(OC)SCn1nnc2ccccc2c1=O,AC50,[8],10.9 µM (active)
CCCCC(O)(Cn1cncn1)c1ccc(Cl)cc1Cl (stereo unspecified),AC50,[8],18 µM (active)
same,AC50,[6],13.4 µM (active)
